This is an account of results in PubChem BioAssay (NCATS).

Records with an inconclusive call do not appear. Values without a mark were called inactive. Active and inactive are the calls of the source. Calls follow the shape of the dose curve; as a rule, active = well fitted cell-killing curve with a large enough effect; inconclusive = small, poorly fitted or top-dose-only effect, or effect the other way; inactive = no such curve, though single readings can be large or run the other way. Residues, ends and D or L forms follow the SMILES beside them. *: point of attachment. Cbz = O=C(OCc1ccccc1)*

For orientation: viability means a read-out of living cells in per cent, often relative to untreated cells.
Potency is read from the fitted curve at half-maximal effect.

This assay in a line: Quantitative High-Throughput drug screen in 47 multiple myeloma cell lines against the NCATS MIPE library collection: ARP1_JJKsccF8 cell viability assay (AID 1918928; also: nearly all actives have a fitted effect of over 40% in size). Particulars: ARP1 myeloma cells viability, CellTiter-Glo ATP, 48 h; series mostly up to 45.8 µM; viability: at the top concentration. The text has this:
PI: Beverly A. Mock Ph.D.
Laboratory of Cancer Biology and Genetics,
Center for Cancer Research, National Cancer Institute,
National Institute of Health, Bethesda, Maryland
Drug resistance and disease progression are common in multiple myeloma (MM) patients, underscoring the need for new therapeutic combinations. […] We hypothesized that effective combinations would reduce MYC expression and enhance p16 activity. […] These preclinical data identify potentially useful drug combinations for evaluation in drug-resistant MM and reveal potential mechanisms of combined drug sensitivity.
Described herein is the primary MIPE qHTS used to cherrypick compounds. Validated compounds were then further tested for potential synergistic activiy.
[1] Peat TJ, Gaikwad SM, Dubois W, Gyabaah-Kessie N, Zhang S, Gorjifard S, Phyo Z, Andres M, Hughitt VK, Simpson RM, Miller MA, Girvin AT, Taylor A, Williams D, D'Antonio N, Zhang Y, Rajagopalan A, Flietner E, Wilson K, Zhang X, Shinn P, Klumpp-Thomas C, McKnight C, Itkin Z, Chen L, Kazandijian D, Zhang J, Michalowski AM, Simmons JK, Keats J, Thomas CJ, Mock BA. Drug combinations identified by high-throughput screening promote cell cycle transition and upregulate Smad pathways in myeloma. Cancer Lett. 2023 Aug 1;568:216284. doi: 10.1016/j.canlet.2023.216284. Epub 2023 Jun 24. PMID: 37356470; PMCID: PMC10408729.
SEQUENCE No. (e.g., 1, 2, 3, etc.); […] (e.g., Cells, Incubation, Reagent, etc.); VALUE and DESCRIPTION.
1; Cells; 5 uL; white, solid bottom 1536-well Greiner assay plate.
2; Compounds; 23 nL; Kalypsis pin tool (Wako USA) equipped with a 1536-well pin head to transfer to the assay plates.
3; Incubation; 48 hours; 37C incubation.
4; Reagent;5uL; CellTiter Glo (Promega).
5; Detector; 425V; Luminescence; Viewlux PerkinElmer.
NOTES (numbers refer to Sequence numbers above)
1. The cell-based screening methods employed in this study were like those previously published. Briefly, the corresponding myeloma cell lines were screened in 1,536-well plates with 500 cells, 5-uL per well for inhibition of cell viability (assessed by measuring ATP levels with CellTiterGlo).
2. NCATS MIPE 4.0 library of approved and investigational drugs were added using the Kalypsis pin tool. Wells treated with DMSO only for 100% viability and media only cells for 0% viability were used as controls.
3. The assay plates were covered and incubated for 48 hours in a 37C, 5% CO2 incubator with controlled humidity.
4. After 48 hours, CellTilter-GloTM luminescent substrate mix (Promega) reagent was added to the assay plate and plates we incubated for 5 min at room temperature.
5. Signal was measured as median relative luminescence units on a ViewLux (PerkinElmer) multiplate reader.
[1] Heske CM, Davis MI, Baumgart JT, Wilson K, Gormally MV, Chen L, Zhang X, Ceribelli M, Duveau DY, Guha R, Ferrer M, Arnaldez FI, Ji J, Tran HL, Zhang Y, Mendoza A, Helman LJ, Thomas CJ. Matrix Screen Identifies Synergistic Combination of PARP Inhibitors and Nicotinamide Phosphoribosyltransferase (NAMPT) Inhibitors in Ewing Sarcoma. Clin Cancer Res. 2017 Dec 1;23(23):7301-7311. doi: 10.1158/1078-0432.CCR-17-1121. Epub 2017 Sep 12. PMID: 28899971; PMCID: PMC6636827.
(Cellular ATP, detected with luciferase, serves as a proxy for viable cell number.)
For the compound `CC(C)C[C@@H](C=O)NC(=O)[C@H](CC(C)C)NC(=O)[C@H](CC(C)C)NC(=O)OCc1ccccc1` (Cbz-Leu-Leu-Leu-aldehyde), the Potency was 0.332 µM (active).
Turning to `C=CC(=O)Nc1cccc(Nc2nc(NC3CCC(N(C)C)CC3)nc3c2ncn3C(C)C)c1` (stereo not given), the Potency was 0.743 µM (active).
On to `CN[C@H](CC(C)C)C(=O)N[C@H]1C(=O)N[C@@H](CC(N)=O)C(=O)N[C@@H]2C(=O)N[C@H]3C(=O)N[C@H](C(=O)N[C@H](C(=O)O)c4cc(O)cc(O)c4-c4cc3ccc4O)[C@H](O)c3ccc(c(Cl)c3)Oc3cc2cc(c3O[C@@H]2O[C@H](CO)[C@@H](O)[C@H](O)[C@@H]2O[C@H]2C[C@](C)(N)[C@H](O)[C@H](C)O2)Oc2ccc(cc2Cl)[C@H]1O`, for which the “viability” value is 112%.
On the same count and under the same terms, then `CC(=O)O[C@H]1C[C@@H]2CC[C@H]3[C@H]4C[C@H]([N+]5(C)CCCCC5)[C@@H](OC(C)=O)[C@@]4(C)CC[C@@H]3[C@@]2(C)C[C@H]1N1CCCCC1`, with 103%; and `O=C(NNC(=O)c1ccc(CNS(=O)(=O)c2ccc(F)c(Cl)c2)cc1)c1ccccc1`, with 109%; and `CCOC(=O)C=C[C@H](C[C@@H]1CCNC1=O)NC(=O)[C@@H](CC(=O)[C@@H](NC(=O)c1cc(C)on1)C(C)C)Cc1ccc(F)cc1`, with 104%.
In the case of `CN1CCCN(C(=O)c2cccc(-c3ccc(C=C4C(=O)Nc5ccc(Cl)cc54)o3)c2)CC1`, the Potency is 16.6 µM (active).
As to `CC(=O)ON=C1C(c2c(O)[nH]c3cc(Br)ccc23)=Nc2ccccc21`, the Potency was 10.5 µM (active).
Consider `COc1ccc(Nc2cc(-c3cnc(N)nc3)nc(N3CCOCC3)n2)cn1`, for which the Potency is 0.469 µM (active).
For the compound `COC[C@H](NC(=O)c1cnc(C)s1)C(=O)N[C@@H](COC)C(=O)N[C@@H](Cc1ccccc1)C(=O)[C@@]1(C)CO1`, the Potency was 0.0743 µM (active).
With `C#CCC(Cc1cnc2nc(N)nc(N)c2n1)c1ccc(C(=O)N[C@@H](CCC(=O)O)C(=O)O)cc1` (stereo not given in full), the Potency was 0.0469 µM (active).
Turning to `CC(C=CC1=C(C)CCCC1(C)C)=CC=CC(C)=CC(=O)Nc1ccc(O)cc1`, the Potency was 19.1 µM (active).
On to `C[C@H](NC(=O)Cc1cc(F)cc(F)c1)C(=O)N[C@H](C(=O)OC(C)(C)C)c1ccccc1`, for which the “viability” value was 99.7%.
On to `O=C(O)C[C@H](O)C[C@H](O)C=Cc1c(C2CC2)nc2ccccc2c1-c1ccc(F)cc1`, for which the Potency was 13.2 µM (active).
For the compound `CCNC(=O)c1cc2c(-c3cc(OCCN4CCCC4)c(Cl)cc3Cl)nc(N)nc2s1`, the Potency was 1.66 µM (active).
In the case of `COc1cc(C=CC(=O)CC(=O)C=Cc2ccc(O)c(OC)c2)ccc1O`, the Potency is 8.55 µM (active).
Turning to `CC(C)OC(=O)[C@H](C)N[P@](=O)(OC[C@H]1O[C@@H](n2ccc(=O)[nH]c2=O)[C@](C)(F)[C@H]1O)Oc1ccccc1`, the “viability” value is 115%.
For the compound `CC(N[C@H]1CCCC[C@H]1NC(=O)c1ccc(Cl)cc1)c1cccc2ccccc12` (stereo not given in full), the “viability” value is 67.1%.
With `CC(C)(C)[N+]([O-])=Cc1ccc(S(=O)(=O)O)cc1S(=O)(=O)O`, the “viability” value is 127%.
As for `CCC[C@H]1C[C@H](C(=O)N[C@@H]([C@@H]2O[C@@H](SC)[C@@H](O)[C@@H](O)[C@@H]2O)[C@H](C)Cl)N(C)C1`, the “viability” value was 136%.
On to `COc1cccc2c1C(=O)c1c(O)c3c(c(O)c1C2=O)C[C@@](O)(C(=O)CO)C[C@@H]3O[C@H]1C[C@H](N)[C@H](OC2CCCCO2)[C@H](C)O1` (stereo not given in full), for which the Potency is 3.32 µM (active).
Still for that read-out and setting: as for `CC(C)Oc1ccc(C(=O)N[C@H](CNC(=O)CN(C)C)Cc2ccc(-c3cn4cccc([C@H](C)O)c4n3)cc2)cc1Cl`, the figure is 0.935 µM (active); as for `CC(=O)SCC(Cc1ccccc1)C(=O)NCC(=O)OCc1ccccc1` (stereo not given), 2.35 µM (active).
For the compound `CCN(C(=O)c1c(O)c2c(Cl)cccc2n(C)c1=O)c1ccccc1`, the “viability” value was 117%.
Take `COc1cc2c(Nc3ccc(Cl)c(Cl)c3F)ncnc2cc1OCC1C[C@@H]2CN(C)C[C@H]2C1`: the Potency was 8.33 µM (active).
Same read-out and setting: then `Oc1ccc(-c2ccc(-c3cc(Nc4cccc(CNC5CC5)c4)n[nH]3)cc2)c(O)c1`, with 4.18 µM (active); and `Cn1cc(C=CC(=O)c2cccc(F)c2)cc1C=CC(=O)NO`, with 16.6 µM (active).
Regarding `CC(C)(C)[C@H](NC(=O)c1ccc(N)c(Cl)c1)C(=O)N1CCC[C@@H]1C(=O)N[C@H](C#N)CC(=O)O`, the viability is 111% [at 3.51 µM].
In the case of `CC(C)NC[C@@H](C(=O)N1CCN(c2ncnc3c2[C@H](C)C[C@H]3O)CC1)c1ccc(Cl)cc1`, the Potency was 2.09 µM (active).
As for `OCCN1C[C@H](O)[C@@H](O)[C@H](O)[C@@H]1CO`, the “viability” value is 111%.
As to `O=C(C=Cc1ccc(CN(CCO)CCc2c[nH]c3ccccc23)cc1)NO`, the Potency is 0.0833 µM (active).
Turning to `CCOC(=O)[C@@H](N)Cc1ccc(-c2cc(O[C@H](c3ccc(Cl)cc3-n3ccc(C)n3)C(F)(F)F)nc(N)n2)cc1`, the Potency was 14.8 µM (active).
Still for that read-out and setting: then `C#Cc1cccc(Nc2ncnc3cc(OCCOC)c(OCCO)cc23)c1`, with 23.5 µM (active); and `CNC(=O)c1ccc(Nc2cc(Nc3ccccc3S(=O)(=O)C(C)C)c3cc[nH]c3n2)nc1`, with 18.7 µM (active).
As to `CC(C)(O)Cn1c(NC(=O)c2ccc(-c3cn[nH]c3)s2)nc2cc(CN3CCOCC3)ccc21`, the Potency is 1.18 µM (active).
For the compound `COc1ccc(C[C@@H](C)[C@@H](C)Cc2ccc(OC)c(OC)c2)cc1OC`, the Potency was 0.132 µM (active).
In the case of `CC1(C)CC(O)CC(C)(C)N1[O]`, the “viability” value was 113%.
Take `CCc1nc(-c2cccc(C)c2)c(-c2ccnc(NC(=O)c3ccccc3)c2)s1`: the Potency is 11.8 µM (active).
As to `COC(=O)[C@H](CCCN=C(N)N)NS(=O)(=O)c1ccc(C)cc1`, the “viability” value is 106%.
As for `CC[C@H](CC[C@@H](C)[C@H]1CC[C@H]2[C@@H]3CC=C4C[C@@H](O)CC[C@]4(C)[C@@H]3CC[C@]12C)C(C)C`, the “viability” value was 100%.
